Assay results taken from PubChem BioAssay (Tox21).
Inconclusive results are not listed. Calls of active or inactive are those of the source. Unless noted, calls follow the shape of the dose curve; as a rule, active = well fitted curve in the direction sought with a large enough effect in the repeat runs; inconclusive = weak or mixed curves; inactive = no such curve, though single readings can be large; an effect the other way counts as inactive or inconclusive.

Legend:
[1] = qHTS assay for small molecule agonists of the p53 signaling pathway (AID 651631; calls by dose curve; also: nearly all actives have a fitted effect of over 15% in size)
In short: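 HCT-116 cells carrying a stable p53 response element–beta-lactamase reporter were plated, rested 5 h at 37 °C, then exposed to compound in DMSO for 16 h at 37 °C; reporter activity was read as FRET substrate fluorescence after 2 h at room temperature.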

[2] = qHTS assay for small molecules that induce genotoxicity in human embryonic kidney cells expressing luciferase-tagged ATAD5 (AID 651632); also: nearly all actives have a fitted effect of over 15% in size
In short: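 ATAD5-luc HEK293T, 2,000 cells/well; cpd or DMSO pin-transferred; 16 hr, 37C/5% CO2; Amplite 30 min RT; luminescence.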

[3] = qHTS assay for small molecule agonists of the p53 signaling pathway - cell viability (AID 651633; calls by dose curve; also: nearly all actives have a fitted effect of over 30% in size)
In short: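 Viability counter-read: CellTiter-Glo luminescence (30 min, room temperature) in the same p53RE-bla plates. These plates had been exposed to compounds for 16 h at 37 C.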

[4] = qHTS assay for small molecules that induce genotoxicity in human embryonic kidney cells expressing luciferase-tagged ATAD5 - cell viability (AID 651634; calls by dose curve; also: nearly all actives have a fitted effect of over 25% in size)
In short: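 Fluorescence from CellTiter-Fluor, reporting protease activity within live cells, served as the viability read-out. HEK293T cells carrying luciferase-tagged ATAD5 had been treated with compound for 15.5 hr at 37C.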

[5] = qHTS assay for small molecule disruptors of the mitochondrial membrane potential - cell viability (AID 720634; calls by dose curve;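 also: human HepG2 liver cancer cells; nearly all actives have a fitted effect of over 20% in size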)
In short: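 Cells: HepG2, 2,000/well, attached overnight. Compound 1 hr, 37 C/5% CO2. +m-MPI dye, +CellTiter-Glo 30 min RT. Readout: luminescence (ATP).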

[6] = qHTS assay for small molecule disruptors of the mitochondrial membrane potential (AID 720635)
In short: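 Mitochondrial membrane potential tracked with Mito-MPS dye, red aggregates (ex 540/em 590 nm) against green monomers (ex 490/em 535 nm). Compound treatment 1 hr at 37C, dye 30 min in HepG2.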

[7] = qHTS assay to test for compound auto fluorescence at 590 nm (red) in HepG2 cells (AID 720674)
In short: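 We screened compounds on adherent HepG2 cells, incubating them for an hour at 37 C in 5% CO2 before reading emission at 590 nm under 540 nm excitation; values reflect equivalence to Rose Bengal sodium fluorescence.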

[8] = qHTS assay to test for compound auto fluorescence at 535 nm (green) in HepG2 cells (AID 720675)
[9] = qHTS assay to test for compound auto fluorescence at 460 nm (blue) in HEK293 cells (AID 720678)
In short: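 Cells were seeded and left to adhere for 4-5 hr at 37C. Compounds were then pin-transferred. After an overnight incubation at 37C under 5% CO2, intrinsic fluorescence at 405/460 nm was measured and referenced to triamterene.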

[10] = qHTS assay to test for compound auto fluorescence at 535 nm (green) in HEK293 cells (AID 720680)
[11] = qHTS assay to test for compound auto fluorescence at 460 nm (blue) in HEK293 cell free culture (AID 720681)
In short: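 Blue fluorescence (Ex 405/Em 460 nm, triamterene-equivalent) was read immediately after pin transfer of compound or DMSO into medium (DMEM, 10% FBS) without cells.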

[12] = qHTS assay to test for compound auto fluorescence at 535 nm (green) in HEK293 cell free culture (AID 720682)
In short: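 Read-out: 485/535 nm fluorescence intensity, calibrated against fluorescein. Medium only (DMEM + 10% FBS, no cells); test compound or DMSO vehicle added by pintool before plate reading.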

[13] = qHTS assay to test for compound auto fluorescence at 590 nm (red) in HEK293 cell free culture (AID 720683)
In short: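 Red-channel autofluorescence of compounds in culture medium (DMEM, 10% FBS), no cells, measured at 540/590 nm. Rose Bengal sodium is the reference fluorophore for equivalence.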

[14] = qHTS assay to test for compound auto fluorescence at 590 nm (red) in HepG2 cell free culture (AID 720684)
In short: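 Plate contents were MEM with 10% FBS plus test compound or DMSO, no cells. Fluorescence was recorded with 540 nm excitation and 590 nm emission.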

[15] = qHTS assay to test for compound auto fluorescence at 460 nm (blue) in HepG2 cell free culture (AID 720685)
In short: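 Compound (23 nL) or DMSO pinned into cell-free MEM with 10% FBS; blue fluorescence read at 405/460 nm excitation/emission, expressed as auto-fluorescence equivalency to triamterene.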

[16] = qHTS assay to test for compound auto fluorescence at 535 nm (green) in HepG2 cell free culture (AID 720686)
[17] = qHTS assay to test for compound auto fluorescence at 460 nm (blue) in HepG2 cells (AID 720687)
In short: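 Blue-channel autofluorescence (Ex/Em 405/460 nm, triamterene-equivalent) was measured after 1 hr compound exposure at 37 C, 5% CO2. Cells were HepG2, plated overnight at 37 C in MEM plus 10% FBS.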

[18] = target: Glucocorticoid receptor (Homo sapiens) (UniProt P04150); assay: qHTS assay to identify small molecule agonists of the glucocorticoid receptor (GR) signaling pathway (AID 720691; active = well fitted activation curve with a large enough effect in the signal ratio in the repeat runs, not every such curve was filed as active; the % refers to the signal ratio); details: GR-bla HeLa, beta-lactamase reporter ratio, 18 h; activation: at 62.4 µM (top of the series) unless noted
Sequence of Glucocorticoid receptor (Homo sapiens) (P04150 whole entry, looked up): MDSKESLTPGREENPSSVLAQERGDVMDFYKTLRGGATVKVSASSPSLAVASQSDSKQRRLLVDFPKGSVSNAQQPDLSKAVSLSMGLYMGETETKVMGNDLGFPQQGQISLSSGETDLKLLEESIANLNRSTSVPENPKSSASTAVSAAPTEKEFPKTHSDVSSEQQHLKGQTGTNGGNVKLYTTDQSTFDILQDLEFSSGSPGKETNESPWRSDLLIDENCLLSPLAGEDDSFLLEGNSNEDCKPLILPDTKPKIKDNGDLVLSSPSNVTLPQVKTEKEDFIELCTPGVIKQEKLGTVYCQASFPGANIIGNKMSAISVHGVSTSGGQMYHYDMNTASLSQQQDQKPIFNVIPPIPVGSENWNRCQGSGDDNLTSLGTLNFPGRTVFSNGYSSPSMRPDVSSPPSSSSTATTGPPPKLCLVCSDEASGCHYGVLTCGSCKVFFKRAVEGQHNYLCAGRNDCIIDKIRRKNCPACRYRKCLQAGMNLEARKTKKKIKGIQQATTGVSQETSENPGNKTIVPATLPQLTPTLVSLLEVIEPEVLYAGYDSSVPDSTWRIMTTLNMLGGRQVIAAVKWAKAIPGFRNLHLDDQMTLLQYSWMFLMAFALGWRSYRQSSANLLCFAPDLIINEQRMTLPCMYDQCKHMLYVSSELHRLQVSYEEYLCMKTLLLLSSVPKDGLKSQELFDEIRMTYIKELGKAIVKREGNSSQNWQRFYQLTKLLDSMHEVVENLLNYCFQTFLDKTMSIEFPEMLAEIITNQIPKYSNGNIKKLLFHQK
In short: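 Fluorescence intensity from LiveBLAzer B/G FRET substrate (2 h, room temperature) reports beta-lactamase expression driven by the glucocorticoid response element in GR-bla HeLa cells after 18 h compound exposure at 37 C.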

[19] = target: Glucocorticoid receptor (Homo sapiens) (UniProt P04150); assay: qHTS assay to identify small molecule antagonists of the glucocorticoid receptor (GR) signaling pathway (AID 720692; active = well fitted inhibition curve with a large enough effect in the signal ratio in the repeat runs, not every such curve was filed as active; the % refers to the signal ratio)
In short: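 HeLa GR-bla cells; cmpd + dex 5 nM final, 18 h 37 C; LiveBLAzer B/G FRET substrate 2 h RT; fluorescence intensity read. Antagonist mode, qHTS.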

[20] = qHTS assay to test for compound auto fluorescence at 590 nm (red) in HEK293 cells (AID 720679)
In short: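 Each well held 2,000 HEK293 cells in medium containing 10% dialyzed FBS. Following 4-5 hr attachment at 37C, 23 nL test compound or DMSO was added; plates sat overnight, and red fluorescence (540/590nm) was recorded.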

Measured: Potency

O=C1c2ccccc2S(=O)(=O)N1CCCCN1CCN(c2ncccn2)CC1
not listed: [20]
inactive: all other assays above

OCCNCc1ccccc1
not listed: [19]
inactive: all other assays above

CN(C)c1ccc(CCO)cc1
not listed: [7] | [18] | [19]
inactive: all other assays above

C/C=C/C=C/CO
inactive: all assays above

Nc1cc(C(=O)O)c(O)c(S(=O)(=O)O)c1
not listed: [7]
inactive: all other assays above

CCN(CC)CCNC(=O)c1cc(Br)c(N)cc1OC
not listed: [13] | [18] | [19] | [20]
inactive: all other assays above
